# Residue numbers refer to the chain shown, from its start.
# Key:
# Experiment in all cases: yeast three-hybrid, YBZ-1, SC-Leu-His + 0.5 mM 3-AT, 4 days
# Details in all cases: tags: N-Gal4 AD-HA kept; label: inside an RPR1-promoter hybrid RNA with tandem MS2 sites; ssRNA
# PUM1 PUF domain R8-HFP = PUM1 PUF domain R8-HFP (Homo sapiens, UniProt Q14671 828-1176, N1122H;Y1123F;Q1126P)
# Method in brief: (§1)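 Pumilio-1 PUF domain libraries, randomized (NNK) at the three base-contacting residues of each repeat, were co-expressed with matching RNA elements from a centromeric plasmid in strain YBZ-1 (LexA–MS2 coat fusion, HIS3 reporter). Transformants were plated on SC-Leu (input) and SC-Leu-His + 0.5 mM 3-AT (selection) for four days, and repeat regions were PCR-amplified and Illumina-sequenced. The interaction score is the log2 change in variant frequency from input to selection, with pseudocount 1 where absent.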
# PUM1 PUF domain R8-PYC = PUM1 PUF domain R8-PYC (Homo sapiens, UniProt Q14671 828-1176, N1122P;Q1126C)
# Method in brief: as §1
# PUM1 PUF domain R3-RPQ = PUM1 PUF domain R3-RPQ (Homo sapiens, UniProt Q14671 828-1176, C935R;R936P)
# Method in brief: as §1
# PUM1 PUF domain R5-AAR = PUM1 PUF domain R5-AAR (Homo sapiens, UniProt Q14671 828-1176, C1007A;R1008A;Q1011R)
# Method in brief: as §1
# PUM1 PUF domain R6-KWC = biological target: T1, PUM1 PUF domain R6-KWC (Homo sapiens, UniProt Q14671 828-1176, N1043K;Y1044W;Q1047C)
# T1 sequence: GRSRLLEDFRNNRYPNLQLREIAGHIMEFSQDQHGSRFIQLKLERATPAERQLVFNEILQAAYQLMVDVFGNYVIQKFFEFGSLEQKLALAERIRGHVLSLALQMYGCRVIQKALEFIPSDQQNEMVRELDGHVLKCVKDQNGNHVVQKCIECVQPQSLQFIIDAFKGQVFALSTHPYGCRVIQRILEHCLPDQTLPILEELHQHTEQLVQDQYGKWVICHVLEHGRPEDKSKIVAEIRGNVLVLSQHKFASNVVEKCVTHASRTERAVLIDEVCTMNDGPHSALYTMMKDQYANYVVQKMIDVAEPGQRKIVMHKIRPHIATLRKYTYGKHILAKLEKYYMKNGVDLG
# Method in brief: as §1
# PUM1 PUF domain R4-DFR = PUM1 PUF domain R4-DFR (Homo sapiens, UniProt Q14671 828-1176, N971D;H972F;Q975R)
# Method in brief: as §1
# [1] = biological target: PUM1 PUF domain R1-QFR R2-VFQ R7-NPG (Homo sapiens, UniProt Q14671 828-1176, S863Q;R864F;Q867R;N899V;Y900F;S1079N;N1080P;E1083G)
# Method in brief: as §1
# PUM1 PUF domain R6-RWL = biological target: T2, PUM1 PUF domain R6-RWL (Homo sapiens, UniProt Q14671 828-1176, N1043R;Y1044W;Q1047L)
# T2 sequence: T1 sequence with K216R, C220L
# Method in brief: as §1
# PUM1 PUF domain R6-CWL = biological target: T3, PUM1 PUF domain R6-CWL (Homo sapiens, UniProt Q14671 828-1176, N1043C;Y1044W;Q1047L)
# T3 sequence: T1 sequence with K216C, C220L
# Method in brief: as §1
# PUM1 PUF domain R1-TKK = PUM1 PUF domain R1-TKK (Homo sapiens, UniProt Q14671 828-1176, S863T;R864K;Q867K)
# Method in brief: as §1
sequence,measurement,setting,value
GGCUAGAACUAGUGGAUCCCCCGGCGCCCGGCGGCUCGAGCCCGGGUAAGCGUAAAUAGUCUGCAUGCCGCCGGGCGCCAUGCCUGCAGGUCGACUCUAGAAAACAUG,binding signal,PUM1 PUF domain R8-HFP,6.79 log2 enrichment (interaction score)
same,binding signal,PUM1 PUF domain R8-PYC,3.77 log2 enrichment (interaction score)
GGCUAGAACUAGUGGAUCCCCCGGCGCCCGGCGGCUCGAGCCCGGGUAAGUGUAAUUAGUCUGCAUGCCGCCGGGCGCCAUGCCUGCAGGUCGACUCUAGAAAACAUG,binding signal,PUM1 PUF domain R3-RPQ,3.45 log2 enrichment (interaction score)
GGCUAGAACUAGUGGAUCCCCCGGCGCCCGGCGGCUCGAGCCCGGGUAAGUGUUAAUAGUCUGCAUGCCGCCGGGCGCCAUGCCUGCAGGUCGACUCUAGAAAACAUG,binding signal,PUM1 PUF domain R5-AAR,1.62 log2 enrichment (interaction score)
GGCUAGAACUAGUGGAUCCCCCGGCGCCCGGCGGCUCGAGCCCGGGUAAGUGAAAAUAGUCUGCAUGCCGCCGGGCGCCAUGCCUGCAGGUCGACUCUAGAAAACAUG,binding signal,PUM1 PUF domain R6-KWC,6.72 log2 enrichment (interaction score)
GGCUAGAACUAGUGGAUCCCCCGGCGCCCGGCGGCUCGAGCCCGGGUAAGUGUCAAUAGUCUGCAUGCCGCCGGGCGCCAUGCCUGCAGGUCGACUCUAGAAAACAUG,binding signal,PUM1 PUF domain R5-AAR,4.02 log2 enrichment (interaction score)
GGCUAGAACUAGUGGAUCCCCCGGCGCCCGGCGGCUCGAGCCCGGGUAAGUGUACAUAGUCUGCAUGCCGCCGGGCGCCAUGCCUGCAGGUCGACUCUAGAAAACAUG,binding signal,PUM1 PUF domain R4-DFR,5.83 log2 enrichment (interaction score)
GGCUAGAACUAGUGGAUCCCCCGGCGCCCGGCGGCUCGAGCCCGGGUAAGUUUAAAACGUCUGCAUGCCGCCGGGCGCCAUGCCUGCAGGUCGACUCUAGAAAACAUG,binding signal,[1],6.82 log2 enrichment (interaction score)
GGCUAGAACUAGUGGAUCCCCCGGCGCCCGGCGGCUCGAGCCCGGGUAAGUGUAAAUAGUCUGCAUGCCGCCGGGCGCCAUGCCUGCAGGUCGACUCUAGAAAACAUG,binding signal,PUM1 PUF domain R6-RWL,5.11 log2 enrichment (interaction score)
same,binding signal,PUM1 PUF domain R6-CWL,3.76 log2 enrichment (interaction score)
GGCUAGAACUAGUGGAUCCCCCGGCGCCCGGCGGCUCGAGCCCGGGUAAGUGUAUAUAGUCUGCAUGCCGCCGGGCGCCAUGCCUGCAGGUCGACUCUAGAAAACAUG,binding signal,PUM1 PUF domain R4-DFR,6.14 log2 enrichment (interaction score)
GGCUAGAACUAGUGGAUCCCCCGGCGCCCGGCGGCUCGAGCCCGGGUAAGUGUAAAUCGUCUGCAUGCCGCCGGGCGCCAUGCCUGCAGGUCGACUCUAGAAAACAUG,binding signal,PUM1 PUF domain R1-TKK,3.92 log2 enrichment (interaction score)

# — article PMC8384837, “Expanding the binding specificity for RNA recognition by a PUF domain”
